Source: PubChem (National Center for Advancing Translational Sciences (NCATS))
KB-V1 cytotox = kills drug-selected multidrug resistant KB-V1 cells | KB-V1 MDR cells viability, CellTiter-Glo, 72 h | Potency, µM (series often up to 46.1 µM), most hits filed as cytotoxic | 400,000 tested, 3.4% active | AID 1347076; further: on the % scale 0 is the no-effect control and ±100 the full control effect; nearly all actives have a fitted effect of over 60% in size
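KB-V1 MDR subline cells in DMEM (phenol-red free, 10% FBS) exposed to compounds in qHTS concentration series for 72 h at 37 degrees C. Viability read by CellTiter-Glo luminescence; concentration-effect curves fitted after normalization and correction.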
RORgamma inh = inhibitors of mouse ROR gamma transcriptional activity; Potency, µM (top dose mostly 53.6 µM), without a hit: at the highest dose activity change, negative = inhibition, hits mostly inhibitors; AID 2551; Drosophila S2 Gal4-RORgamma UAS-luciferase reporter, 20 h; P51450; 310,000 tested, 5.4% active; further: on the % scale 0 is the no-effect control and ±100 the full control effect; nearly all actives have a fitted effect of over 60% in size
Target sequence (P51450 whole entry, looked up, the tested form may be a part): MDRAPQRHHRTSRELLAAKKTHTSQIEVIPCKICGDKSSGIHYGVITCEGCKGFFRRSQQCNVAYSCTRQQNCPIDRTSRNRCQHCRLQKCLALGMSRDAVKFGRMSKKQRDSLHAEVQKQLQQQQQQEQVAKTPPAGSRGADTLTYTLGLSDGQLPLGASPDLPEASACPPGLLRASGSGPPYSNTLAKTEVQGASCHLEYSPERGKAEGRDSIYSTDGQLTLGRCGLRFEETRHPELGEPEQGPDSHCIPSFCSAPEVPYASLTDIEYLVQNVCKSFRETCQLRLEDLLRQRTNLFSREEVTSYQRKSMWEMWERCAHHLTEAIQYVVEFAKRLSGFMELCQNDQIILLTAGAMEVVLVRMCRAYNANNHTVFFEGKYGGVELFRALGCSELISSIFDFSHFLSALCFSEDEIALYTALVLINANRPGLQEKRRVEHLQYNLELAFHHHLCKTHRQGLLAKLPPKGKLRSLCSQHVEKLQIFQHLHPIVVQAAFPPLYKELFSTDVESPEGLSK
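In this cell-based reporter format, copper sulfate (700 uM final) drives Gal4–ROR gamma fusion expression from a metallothionein promoter in Drosophila Schneider cells; compounds preincubated 1 hr, reporter read after 20 hr at ambient temperature.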
SW480 rerep = induces DNA re-replication in SW480 colon adenocarcinoma cells; 340,000 tested, 1.8% active; Potency, µM (top dose mostly 46.1 µM), for inactives: at the highest dose re-replication activation, most hits filed as activators; SW480 DNA re-replication, Hoechst DNA content imaging, 48 h; further: % of control where 0% means no effect; nearly all actives have a fitted effect of over 55% in size
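Treated cells incubate 48 hr (37 C, 5% CO2), are stained 40 min with Hoechst, and nuclear fluorescence is enumerated; a rise in nuclei with high DNA signal marks re-replication.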
KB-3-1 cytotox = KB-3-1 parental cell cytotoxicity; Potency, µM (highest dose often 46.1 µM), most hits filed as cytotoxic; KB-3-1 viability, CellTiter-Glo ATP luminescence, 72 h; 400,000 tested, 1.4% active; further: on the % scale 0 is the no-effect control and ±100 the full control effect; nearly all actives have a fitted effect of over 60% in size
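Parental KB-3-1 viability, qHTS format: 72 h compound exposure, 37 °C; CellTiter-Glo; media-only wells and DMSO plates as controls; concentration-effect fits on corrected data.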
MCF10A rereplic = inducers of DNA re-replication in MCF 10A breast cells; MCF 10A DNA re-replication, Hoechst nuclear intensity, 48 h; Potency, µM (highest dose often 46.1 µM), inactives show at the highest dose activity, positive = re-replication, hits mostly activators; 350,000 tested, 2.9% active; further: % of control where 0% means no effect; nearly all actives have a fitted effect of over 50% in size
VP16 counter = inhibits Gal4-VP16 luciferase reporter, ROR gamma counter-screen; Drosophila S2 Gal4-VP16 UAS-luciferase, luminescence, 20 h; Potency, µM (titrated, usually from 53.6 µM), without a hit: at the top dose activity, negative = inhibition, actives largely listed as inhibitors; 310,000 tested, 3.5% active; AID 2546;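 further: Gal4-VP16 expression switched on by copper sulfate through the metallothionein promoter; on the % scale 0 is the no-effect control and ±100 the full control effect; nearly all actives have a fitted effect of over 50% in size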
* = called active by the depositor; i = inactive; ? = inconclusive; nt = no result given; [ ] = another dose, or the depositor's remark. A selection: hits, their analogues and other compounds. The true share with any hit is near 10%. The call rests on the fitted dose curve; in most records, active means well fitted curve in the direction sought with a large enough effect; inconclusive means small, poorly fitted or top-dose-only effect, or another doubt; inactive means no such curve, though single readings can be large; an effect the other way counts as inactive or inconclusive. Potency means the concentration at half of the fitted maximal effect.

SMILES	KB-V1 cytotox	RORgamma inh	SW480 rerep	KB-3-1 cytotox	MCF10A rereplic	VP16 counter
COc1ccccc1OCCCOc1ccc(/C=C2\SC(=O)NC2=O)cc1OC	i	25.9%	-4.0%	i	?	15.3%
CSc1nc2ccccc2cc1/C=C(\C#N)c1cccc(C)c1	14.6µM*	15.6%	?	14.6µM*	10.3µM*	-1.1%
Cc1cc(C)nc(NC(=O)c2ccc3c(c2)OCO3)c1	nt	0.0%	nt	nt	nt	-16.6%[10 µM]
CS(=O)(=O)c1ccc(NC(=O)COc2ccccc2C(=O)Nc2ccccc2)cc1	i	nt	nt	i	nt	nt
COc1ccc(NC(=S)N2CCN(Cc3ccccc3)CC2)cc1	i	11.2µM*	-2.3%	i	6.4%	15.9%[10 µM]
CCOC(=O)c1cnc2ccc(OCC)cc2c1Nc1ccc(OCc2ccccc2Cl)cc1	i	nt	nt	i	nt	nt
CC(C)[C@@H]1Cc2[nH]c(=O)[nH]c(=O)c2[C@H](C)O1	18.4µM*	nt	nt	?	nt	nt
O=C(Nc1ccc(Cl)cc1)Nc1nc(-c2ccccc2)cs1	i	7.6%	-8.2%	i	0.581µM*	-14.9%
Cc1ccc(NC(=O)CSc2nc3ccccc3nc2Cc2ccccc2)c(C)c1	?	nt	nt	i	nt	nt
Cc1ccc2c(C(=O)CCl)c(C)[nH]c2c1	?	-27.5%	?	13µM*	18.4µM*	?
COc1cc(OC)c(C2=NOC(C(=O)NCc3cccs3)C2)cc1Cl (stereo not given)	7.31µM*	8.2%	9.2µM*	i	?	-6.5%
Cc1ccc(-c2noc(CCC(=O)NC3CCCC3)n2)cc1	i	?	-22.7%	i	3.6%	2.9%
COc1cccc(NC(=O)CSCc2cc(=O)c3ccc(C)c(C)c3[nH]2)c1	i	nt	nt	i	nt	nt
COC(=O)C1=C(c2ccccc2)c2ccccc2S(=O)(=O)N1CC(=O)Nc1cccc(C(C)=O)c1	i	nt	nt	i	nt	nt
COc1ccc(/C=N/NC(=O)CCSc2nc3ccccc3s2)cc1	i	153.9%	10.3µM*	?	?	-7.7%
Cc1c(C)n(Cc2ccccc2)c2ccc(C(=O)NCC(C)c3ccccc3)cc12 (stereo not given)	i	nt	nt	i	nt	nt
CCOC(=O)c1[nH]c(C)c(C(=O)Nc2ccc(C)c(Cl)c2)c1C	i	38.8%	?	?	20.6µM*	-1.4%
Nc1c(C(=O)Nc2ccccc2)sc2nc(-c3ccco3)ccc12	?	13.7%	?	?	18.4µM*	9.1%
Cc1cc(N2CCN(C(=O)c3ccco3)CC2)n2nc(-c3cccc(F)c3)cc2n1	i	-19.9%	?	i	23.1µM*	-16.1%
COc1cccc(-c2cn(-c3cccc(C(F)(F)F)c3)c(=S)[nH]2)c1	i	3.16µM*	-11.7%	i	-14.0%	?
COc1ccccc1CNc1nc(NC(C)C)nc2ccsc12	10.3µM*	nt	nt	?	nt	nt
Cc1ccc(-n2nc3ccc(NC(=S)NC(=O)/C=C/c4ccco4)cc3n2)cc1	i	3.16µM*	-6.8%	i	-0.7%	?
CCCCn1c(SCc2nc3ccccc3s2)nc2ccccc2c1=O	?	-6.8%	-4.5%	23.1µM*	?	4.5%
Cc1cc(C)nc(N2CCCC(C(=O)Nc3ccc4c(c3)OCO4)C2)n1 (stereo not given)	23.1µM*	10.5%	3.3%	i	11.0%	8.6%
O=C(NCCSCc1c(F)cccc1Cl)c1ccc(CN2CCOCC2)cc1	16.4µM*	41.5%	1.9%	?	?	-3.8%
SMILES	KB-V1 cytotox	RORgamma inh	SW480 rerep	KB-3-1 cytotox	MCF10A rereplic	VP16 counter
Cc1cccc(NCC(=O)N/N=C\c2ccc[nH]2)c1	i	8.91µM*	-4.7%	i	18.5%	?
C/C(O)=C(/C#N)c1nc2ccccc2[nH]1	?	7.94µM*	2.4%	i	2.4%	?
Cc1ccc2nc(NC(=O)CN(C)S(=O)(=O)c3cccc4nsnc34)sc2c1	?	-5.5%	2.31µM*	?	?	-5.8%
CCCCNc1c(-c2ccc(OC)c(SC(C)CC)c2)nc2ccc(Cl)cn12 (stereo not given)	i	nt	11.3%	i	20.6µM*	nt
Cc1ccc(NC(=S)NC2CCN(Cc3ccccc3)CC2)c(C)c1	i	?	1.6%	i	2.7%	?
COc1cccc(NC(=S)N2CCN(c3ccccn3)CC2)c1	i	?	-1.7%	i	-2.3%	-5.0%
C=CC[n+]1ccnc2ccccc21	i	nt	nt	i	nt	nt
COC(=O)c1cccc(NC(=S)N2CCCCC2)c1	i	18.3%	1.2%	i	0.4%	-21.8%
O=C1OC(c2ccc(F)cc2)=C/C1=C\c1ccc(O)cc1	i	6.31µM*	-10.9%	i	11.6%	?
CCOC(=O)c1ccc(NC(=S)Nc2ccccc2)cc1	i	?	?	i	-0.1%	-12.7%
CCCc1ccc(OC(=O)c2ccc(O)cc2Cl)cc1	i	0.891µM*	7.7%	i	?	3.98µM*
CC(C)(C)C1CCc2onc(C(=O)NC3CCCC3)c2C1 (stereo not given)	16.4µM*	38.6%	4.6%	?	?	7.6%
CCOC(=O)c1[nH]c2ccc(Cl)cc2c1NC(=O)/C=C/c1ccc2c(c1)OCO2	i	?	?	i	?	4.47µM*
CCc1cc(=O)oc2c(C)c(OCC(=O)Nc3ccc(S(=O)(=O)N(CC)CC)cc3)ccc12	i	nt	nt	i	nt	nt
CCc1nc2ccc(C(=O)NCc3cc(OC)ccc3OC)cc2nc1CC	i	nt	nt	i	nt	nt
O=C(NC1CCCCC1)c1cccc(NC(=O)c2ccccc2Cl)c1	?	nt	nt	i	nt	nt
CCOC(=O)Nc1sc2c(c1C#N)CCCC2	i	?	1.0%	i	14.5%	26.1%
O=C(Nc1ccc(Cl)cc1)C1CCCN(c2ncnc3c2nc2n3CCCCC2)C1 (stereo not given)	i	41.1%	4.0%	?	16.4µM*	-13.1%
O=S1(=O)CCOC[C@H](c2ccccc2)N1Cc1ccc(Cl)c(Cl)c1	i	nt	nt	?	nt	nt
CCCOc1ccc(C2c3c(-c4ccccc4O)n[nH]c3C(=O)N2CCc2ccccc2)cc1OCC (stereo not given)	i	nt	nt	i	nt	nt
c1cnc2c(-c3ccc4nccn4c3)cccc2c1	i	nt	nt	i	nt	nt
